SW480 rerep – inducers of DNA re-replication in SW480 colon cancer cells. Potency, µM (titrated, usually from 46.1 µM), for inactives: at the highest dose re-replication activation, most hits filed as activators. 1.8% of 340,000 active. SW480 DNA re-replication, Hoechst DNA content imaging, 48 h; note: % of control where 0% means no effect; nearly all actives have a fitted effect of over 55% in size
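First, 250 cells per well were seeded. Next, compound or vehicle (23 nL) was pinned in, plates sat 48 hr at 37 C. Finally Hoechst was added for 40 min before fluorescence scanning.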
MCF10A rerep – DNA re-replication induction in MCF 10a cells; Potency, µM (doses to about 46.1 µM), inactives show at the highest dose activity, positive = re-replication, actives largely listed as activators; 2.9% of 350,000 active; AID 624296; MCF 10A DNA re-replication, Hoechst nuclear intensity, 48 h; note: % of control where 0% means no effect; nearly all actives have a fitted effect of over 50% in size
KB-V1 cytotox – KB-V1 MDR subline cytotoxicity | Potency, µM (highest dose often 46.1 µM), most hits filed as cytotoxic | 3.4% of 400,000 active | AID 1347076 | KB-V1 MDR cells viability, CellTiter-Glo, 72 h; note: % is set by controls: 0 for no effect and ±100 for the full control effect; nearly all actives have a fitted effect of over 60% in size
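In this primary screen, KB-V1 cells overexpressing P-gp are incubated with library compounds (lowest to highest concentration) for 72 h at 37 degrees C before a luminescent ATP viability read.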
PINK1 expr mod – PINK1 expression modulation. PINK1 immunofluorescence, high-content cytometry, 24 h. Potency, µM (series often up to 76.6 µM), inactives show at the top dose activation (PINK1 increase), actives largely listed as activators. 0.2% of 410,000 active; active = well fitted activation curve with a large enough effect; inconclusive = small, poorly fitted or top-dose-only effect; cell line not stated here; note: % of control where 0% means no effect; nearly all actives have a fitted effect of over 65% in size
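PINK1 protein, normally rapidly degraded, was detected by immunofluorescence after 24 hour compound treatment of a stable cell line. Titration data (5 concentrations) came from laser-scanning cytometry, with CCCP-treated wells as controls.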
KB-3-1 tox – KB-3-1 parental cell cytotoxicity; KB-3-1 viability, CellTiter-Glo ATP luminescence, 72 h; Potency, µM (series often up to 46.1 µM), actives largely listed as cytotoxic; 1.4% of 400,000 active; AID 1347075; note: % is set by controls: 0 for no effect and ±100 for the full control effect; nearly all actives have a fitted effect of over 60% in size
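Parental KB-3-1 viability, qHTS format: 72 h compound exposure, 37 °C; CellTiter-Glo; media-only wells and DMSO plates as controls; concentration-effect fits on corrected data.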
Numbers without * were called inactive; [ ] = remark or other dose. Rows were chosen to be rich in hits. Some 6.7% of all compounds tested hit in one or more screens of this group. Unless noted, calls come from the whole dose curve; as a rule, active = well fitted curve in the direction sought with a large enough effect; inconclusive = small, poorly fitted or top-dose-only effect, or another doubt; inactive = no such curve, though single readings can be large; an effect the other way counts as inactive or inconclusive. Potency is the fitted concentration of half-maximal effect.

`O=C(c1ccc(S(=O)(=O)N2CCOCC2)cc1)N1CCN(C2=NS(=O)(=O)c3ccccc32)CC1` gave SW480 rerep -4%, MCF10A rerep 0%, KB-V1 cytotox inactive, PINK1 expr mod -4%[38.3 µM] and KB-3-1 tox inactive.
COc1ccc(C)cc1S(=O)(=O)N(C)CC(=O)N1CCCC1 was read as SW480 rerep 2.3µM*, MCF10A rerep 2%, KB-V1 cytotox inactive, PINK1 expr mod 1% and KB-3-1 tox inactive.
For COc1ccc(CCNC(=O)c2coc3ccccc3c2=O)cc1OC the results were SW480 rerep inconclusive, MCF10A rerep inconclusive, KB-V1 cytotox inactive, PINK1 expr mod 2% and KB-3-1 tox inactive.
For Cc1ccc(-c2cc(C(F)F)nc(N3CCOCC3)n2)cc1 the results were SW480 rerep 11%, MCF10A rerep inconclusive, KB-V1 cytotox inactive, PINK1 expr mod 8% and KB-3-1 tox inactive.
`C[C@H]1CN([C@@H](C)CO)C(=O)c2cccc(NC(=O)C3CC3)c2O[C@H]1CN(C)Cc1ccncc1` gave SW480 rerep inconclusive, MCF10A rerep -1%, KB-V1 cytotox inactive, PINK1 expr mod 0% and KB-3-1 tox inactive.
COC(=O)[C@@]1(Cc2ccc(OC)cc2)[C@@H]2C(=CC(=O)[C@H]2CC(=O)C(=O)N2CCCC2)CN1C(=O)c1ccccc1 was read as SW480 rerep inconclusive, MCF10A rerep 23µM*, KB-V1 cytotox inconclusive, PINK1 expr mod 0% and KB-3-1 tox 9.2µM*.
Screening CC(=O)Nc1ccc(NC(=O)CCCN2C(=O)c3ccccc3C2=O)cc1 returned SW480 rerep 1%, MCF10A rerep 0%, KB-V1 cytotox inactive, PINK1 expr mod 1% and KB-3-1 tox inactive.
Cc1cccc(N2CCN(C(=O)CN3C(=O)COc4ccc(S(=O)(=O)N5CCC(C)CC5)cc43)CC2)c1C was read as KB-V1 cytotox inactive, PINK1 expr mod -1% and KB-3-1 tox inactive.
For Cc1cccc(NC(=O)c2cc(NC(=O)C3CCCCC3C(=O)O)ccc2N2CCCCC2)c1 (configuration not stated) the results were SW480 rerep 3%, MCF10A rerep 15µM*, KB-V1 cytotox inactive, PINK1 expr mod -8%[38.3 µM] and KB-3-1 tox inactive.
COc1cc(C(=O)N/N=C/c2ccccn2)cc(OC)c1OC was read as SW480 rerep 18µM*, MCF10A rerep 21µM*, KB-V1 cytotox inconclusive, PINK1 expr mod 8% and KB-3-1 tox 18µM*.
Screening CCOC(=O)c1cc(-c2ccc3c(c2)OCCO3)nc2c1c(C)nn2CCC#N returned SW480 rerep inconclusive, MCF10A rerep 12µM*, KB-V1 cytotox inactive, PINK1 expr mod 1% and KB-3-1 tox inactive.
For COc1ccc(Cl)c2sc(NC(=O)C3=COCCO3)nc12 the results were SW480 rerep 5.2µM*, MCF10A rerep -3%, KB-V1 cytotox inactive, PINK1 expr mod 0% and KB-3-1 tox inactive.
For C=CCN=c1scc(-c2ccc(F)cc2)n1/N=C/c1ccccn1 the results were SW480 rerep 4%, MCF10A rerep inconclusive, KB-V1 cytotox inactive, PINK1 expr mod 0% and KB-3-1 tox inconclusive.
`CC(=O)NC(Cc1ccccc1)C(=O)N1CCN(C(=S)NCC(C)C)CC1` (configuration not stated) gave SW480 rerep -14%, MCF10A rerep -4%, KB-V1 cytotox inactive, PINK1 expr mod 1% and KB-3-1 tox inactive.
For N#Cc1c(C(F)(F)F)cc(-c2ccccc2)[nH]c1=O the results were SW480 rerep 14%, MCF10A rerep inconclusive, KB-V1 cytotox inconclusive, PINK1 expr mod -1% and KB-3-1 tox inactive.
`Cc1cc(=O)[nH]c(SCC(=O)NC2CCCCC2)n1` gave SW480 rerep -12%, MCF10A rerep 4%, KB-V1 cytotox inactive, PINK1 expr mod -3% and KB-3-1 tox inactive.
O=C(Nc1ccc2oc(Cc3ccc(Cl)cc3)nc2c1)c1cccnc1 was read as SW480 rerep 16µM*, MCF10A rerep inconclusive, KB-V1 cytotox inconclusive and KB-3-1 tox inactive.
Screening COc1ccc(C2CC(c3ccccc3)=NN2c2ccc(S(N)(=O)=O)cc2)cc1 (configuration not stated) returned SW480 rerep 16µM*, MCF10A rerep 0.58µM*, KB-V1 cytotox inconclusive, PINK1 expr mod 0% and KB-3-1 tox inactive.
Clc1ccc(CSc2nnc(-c3ccccn3)n2Cc2ccco2)c(Cl)c1 was read as SW480 rerep 15%, MCF10A rerep inconclusive, KB-V1 cytotox 10µM*, PINK1 expr mod -2%[38.3 µM] and KB-3-1 tox inconclusive.
`CN(C)/C=C/C(=O)c1ccc(Cl)cc1` gave SW480 rerep -1%, MCF10A rerep 18µM*, KB-V1 cytotox inactive, PINK1 expr mod -1%[38.3 µM] and KB-3-1 tox inactive.
`O=c1oc2ccccc2cc1-c1nc(-c2cccs2)no1` gave KB-V1 cytotox inactive, PINK1 expr mod 0% and KB-3-1 tox inactive.
CCc1cccc(C)c1NC(=O)C(CC)Sc1nncn2c1cc1occc12 (configuration not stated) was read as KB-V1 cytotox inactive, PINK1 expr mod 1% and KB-3-1 tox inactive.
`CN1CCN(C(=O)CCN2C(=O)/C(=C\c3ccccc3F)SC2=S)CC1` gave SW480 rerep inconclusive, MCF10A rerep 23µM*, KB-V1 cytotox inactive, PINK1 expr mod 2% and KB-3-1 tox inconclusive.
Screening CCOc1ccc(C(=O)Nc2ccc(S(=O)(=O)N(Cc3ccccc3)c3ccccc3)cc2)cc1 returned PINK1 expr mod 2%.
Screening CCOC(=O)c1c(NC(=S)NC)sc2c1CC(C)(C)SC2 returned SW480 rerep 24%, MCF10A rerep inconclusive, KB-V1 cytotox inactive, PINK1 expr mod 0% and KB-3-1 tox inactive.
`CCc1cc2c(=O)[nH]c(-c3ccccn3)nc2s1` gave SW480 rerep 6.5µM*, MCF10A rerep 12µM*, KB-V1 cytotox inconclusive, PINK1 expr mod 6% and KB-3-1 tox 12µM*.
`Cc1cccc(NC(=O)CCc2ccc(N3C(N)=NC(N)=NC3(C)C)cc2)c1` gave KB-V1 cytotox inconclusive, PINK1 expr mod 0% and KB-3-1 tox inactive.
CN(C)c1ccc(-c2nc(NCCc3cnc[nH]3)c3ccccc3n2)cc1 was read as PINK1 expr mod 4%.
Screening CCOC(=O)/C(C#N)=C/c1cc(C)n(-c2ccccc2)c1C returned SW480 rerep 0%, MCF10A rerep inconclusive, KB-V1 cytotox 9.2µM*, PINK1 expr mod 7% and KB-3-1 tox inactive.
`CCN(C(=O)Cn1cnc2c1c(=O)n(C)c(=O)n2C)c1ccccc1C` gave KB-V1 cytotox inconclusive, PINK1 expr mod -1% and KB-3-1 tox inactive.
COc1ccc(C(=O)Nc2cccc(S(=O)(=O)NC3=NCCC3)c2)cc1OC was read as SW480 rerep -15%, MCF10A rerep 13%, KB-V1 cytotox inactive, PINK1 expr mod 1% and KB-3-1 tox inactive.
Screening CCOC(=O)Cn1nnnc1C(CC)N(Cc1cccs1)Cc1cc2cc(C)ccc2[nH]c1=O (configuration not stated) returned SW480 rerep 2%, MCF10A rerep 15%, KB-V1 cytotox inconclusive, PINK1 expr mod 0% and KB-3-1 tox inactive.

Compound activity: PubChem BioAssay, National Center for Advancing Translational Sciences (NCATS)
